The results in this text go back to PubChem BioAssay (Tox21).

Assay [1] in a line: Nuclear factor erythroid 2-related factor 2/antioxidant responsive element (Nrf2/ARE) small molecule agonists: qHTS cell viability counter screen in human keratinocytes (AID 1919968; active = well fitted cell-killing curve with a large enough effect in the repeat runs; also: nearly all actives have a fitted effect of over 55% in size). The method, boiled down:
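In human HaCaT keratinocytes stably expressing an ARE-driven luciferase, compound exposure lasted 23 h at 37 C under 5% CO2. Viable cells are quantified with a protease-based fluorogenic reagent (CellTiter-Fluor) read 1 h after addition.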
A general note: qHTS replaces the single test concentration by a dilution series.

The nature of assay [2]: Nuclear factor erythroid 2-related factor 2/antioxidant responsive element (Nrf2/ARE) small molecule agonists: luciferase reporter gene qHTS assay in human keratinocytes (AID 1919969; also: nearly all actives have a fitted effect of over 35% in size). (Reporter assays use an easily measured gene product as a stand-in for the process of interest.)
Assay [3] deals with Gonadotropin-releasing hormone receptor (Homo sapiens) (UniProt P30968). Description: Human gonadotropin-releasing hormone receptor (GnRHR) small molecule agonists, calcium flux assay in GnRHR-HEK293 cells (AID 1920063). Also: nearly all actives have a fitted effect of over 35% in size. The method, boiled down:
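Intracellular calcium rise is the read-out: engineered human GnRHR HEK293 cells, dye-loaded, are exposed to DMSO-dissolved compounds and fluorescence at Ex/Em 480/540 is tracked for 3 min.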
For orientation: A change in cytosolic calcium serves as a functional read-out for many receptors and channels.

Assay [4] can be described thus: G protein-coupled receptor (GPCR) small molecule agonists, calcium flux assay: HEK293 wild type cell line counter screen (AID 1920065). The method, boiled down:
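Fluorescence intensity signals activation. After overnight (18 h) culture and a 1 h calcium dye load at 37 C, compounds are added by pin tool and the plate read at 480/540 nm for 3 min in 1 s steps.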

Assay [5] in a line: p53 small molecule agonists, cell-based qHTS assay with rat liver microsomes (AID 1963578). A digest of the protocol:
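Compound in DMSO added to p53RE-bla cells 5 h post-plating; rat microsomes/NADPH 0.5 mg/mL final; 16 h, 37 C; LiveBLAzer 2 h RT.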

A short description of assay [6]: p53 small molecule agonists, cell-based qHTS assay with rat liver microsomes: qHTS cell viability counter screen (AID 1963580). Also: nearly all actives have a fitted effect of over 45% in size. The method, boiled down:
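After the beta-lactamase ratio was read, CellTiter-Glo was added to the same wells and luminescence measured at 30 min; cells had been treated 16 h at 37 C with compounds, rat liver microsomes and NADPH (0.5 mg/mL final each).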

Assay [7] can be described thus: p53 small molecule agonists, cell-based qHTS assay: qHTS cell viability counter screen (AID 1963581). Also: nearly all actives have a fitted effect of over 45% in size. The method, boiled down:
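Luminescence from CellTiter-Glo, reflecting ATP content, serves as the cytotoxicity measure; it is taken after the 2 h reporter substrate step in HCT-116 p53RE-bla cells dosed for 16 h at 37 C.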

Assay [8] is described as follows: p53 small molecule agonists, cell-based qHTS assay (AID 1963582; active = well fitted activation curve with a large enough effect in the signal ratio in the repeat runs, not every such curve was filed as active; the % refers to the signal ratio). The method, boiled down:
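After plating, p53RE-bla cells sat 5 h in the incubator; compounds or DMSO vehicle were pinned in; a 16 h incubation at 37 C followed; FRET substrate was added and, 2 h later at RT, fluorescence was measured.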

Assay [9] concerns the target 5-hydroxytryptamine receptor 2A (Homo sapiens) (UniProt P28223). In words: 5-hydroxytryptamine receptor 2A (HTR2A) small molecule antagonists, cell-based qHTS assay (AID 1963586). Also: nearly all actives have a fitted effect of over 45% in size. A digest of the protocol: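 CHO cells stably expressing human HTR2A were plated for 18 h at 37 C, then loaded with calcium dye for 1 h. Compounds were preincubated 5 min at room temperature before DOI (4 nM solution) was added. Kinetic fluorescence was read for 3 min.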

Assay [10] has the same target. In words: 5-hydroxytryptamine receptor 2A (HTR2A) small molecule agonists, cell-based qHTS assay (AID 1963587). Also: nearly all actives have a fitted effect of over 30% in size. A digest of the protocol:
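CHO cells stably expressing human HTR2A, plated 18 h, loaded with calcium dye 1 h at 37 C. Agonist mode: compounds added and intracellular calcium fluorescence recorded kinetically for 2 min at 1 sec intervals.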

Assay [11] concerns the target Muscarinic acetylcholine receptor M1 (Homo sapiens) (UniProt P11229). In words: Cholinergic receptor muscarinic 1 (CHRM1) small molecule antagonists, cell-based qHTS assay (AID 1963588). Also: nearly all actives have a fitted effect of over 40% in size. Also: potency is read from the fitted curve at half-maximal effect. The method, boiled down:
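Compounds were tested at 15 concentrations in three independent runs. Dye-loaded CHRM1-CHO cells were exposed 5 min at room temperature before stimulation by acetylcholine added at 50nM. Intracellular calcium was read kinetically on FDSS for 3 min.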

Assay [12] shares this target. In words: Cholinergic receptor muscarinic 1 (CHRM1) small molecule agonists, cell-based qHTS assay (AID 1963589). Also: nearly all actives have a fitted effect of over 35% in size. The method, boiled down: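 Fluorescent calcium dye reports M1 activation in stably transfected CHO cells. Compounds, 15 concentrations, added after 1 h dye loading at 37 C; kinetic reading at 1 sec intervals.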
Assay [13] in a line: cAMP Responsive Elements (CRE) small molecule agonists, cell-based qHTS assay (AID 1963590). The method, boiled down:
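Compound exposure lasted 3 h at 37 C/5% CO2 in CRE-bla HEK 293T cells grown in assay medium with 10% dialyzed FBS and 25 mM HEPES. Reporter signal came from LiveBLAzer B/G FRET substrate, 2 h, room temperature.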

The nature of assay [14]: cAMP Responsive Elements (CRE) small molecule antagonists, cell-based qHTS assay (AID 1963591; active = well fitted inhibition curve with a large enough effect in the signal ratio in the repeat runs, not every such curve was filed as active; the % refers to the signal ratio). A digest of the protocol: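 Stimulation used NKH477 at a final 0.25 uM for 3 h in compound-treated CRE-bla HEK293T cells, seeded 18 h beforehand. Reporter activity was measured with LiveBLAzer B/G FRET substrate after 2 h at room temperature.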
Assay [15] addresses Beta-2 adrenergic receptor (Homo sapiens) (UniProt P07550). Description: Adrenergic beta2 receptor (ADRB2) small molecule antagonists, cell-based qHTS assay (AID 1963592). Also: series mostly up to about 92 µM; nearly all actives have a fitted effect of over 50% in size. A digest of the protocol: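 Assay format: CHO-ADRB2 cells, 18-20hr seeding at 37C/5% CO2, then compound plus 1nM isoproterenol agonist mix for 0.5hr RT. Homogeneous time-resolved fluorescence cAMP detection after 1hr, expressed as 665/615 nm ratio.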

Assay [16] concerns the target D(2) dopamine receptor (Homo sapiens) (UniProt P14416). In words: Dopamine D2 receptor (DRD2) small molecule agonists, cell-based qHTS assay (AID 1963594). Also: nearly all actives have a fitted effect of over 35% in size. A digest of the protocol: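 HEK293 cells stably expressing human DRD2, pre-treated with PDE inhibitor Ro20-1724 (0.1 mM final) and compound 10 min at room temperature, then stimulated with NKH477 (200nM […]) for 30 min. cAMP read by HTRF (665/620 nm).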

Assay [17] has the same target. In words: Dopamine D2 receptor (DRD2) small molecule antagonists, cell-based qHTS assay (AID 1963595; active = well fitted inhibition curve with a large enough effect in the signal ratio in the repeat runs, with a control signal flat; the % refers to the signal ratio). A digest of the protocol: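 Antagonist mode in DRD2-HEK293 cells: after compound addition with 0.1 mM Ro20-1724, cells received quinpirole (12 nM) and NKH477 (200 nM) for 30 min at room temperature; HTRF cAMP read after 1 h detection.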
A short description of assay [18]: p53 small molecule agonists, cell-based qHTS assay with human liver microsomes: qHTS cell viability counter screen (AID 1963579). Also: nearly all actives have a fitted effect of over 45% in size. A digest of the protocol: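 HLM-supplemented (0.5 mg/mL final) and NADPH-supplemented (0.5 mg/mL final) p53RE-bla cultures, 4,000 cells per well, were dosed with compounds in DMSO for 16 h at 37 C; luminescent ATP detection (CellTiter-Glo, 30 min, room temperature) quantified surviving cells.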

The target in assay [19] is Beta-2 adrenergic receptor (Homo sapiens) (UniProt P07550). Description: Adrenergic beta2 receptor (ADRB2) small molecule agonists, cell-based qHTS assay (AID 1963593).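 Also: CHO cells stably overexpressing human ADRB2.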 A digest of the protocol:
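CHO cells stably over-expressing ADRB2 were plated overnight at 37C, then dosed with compounds plus a stimulation mix containing 100uM IBMX and 25uM Ro-20-1724 for 0.5hr at room temperature. cAMP was measured by HTRF competition, 1hr.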

Molecules are shown by their SMILES. Unmarked numbers belong to inactive results. Records with an inconclusive call do not appear. Activity calls are given as the source filed them. Unless noted, calls follow the shape of the full dose curve.

Beta-2 adrenergic receptor (Homo sapiens), sequence (P07550 whole entry, looked up): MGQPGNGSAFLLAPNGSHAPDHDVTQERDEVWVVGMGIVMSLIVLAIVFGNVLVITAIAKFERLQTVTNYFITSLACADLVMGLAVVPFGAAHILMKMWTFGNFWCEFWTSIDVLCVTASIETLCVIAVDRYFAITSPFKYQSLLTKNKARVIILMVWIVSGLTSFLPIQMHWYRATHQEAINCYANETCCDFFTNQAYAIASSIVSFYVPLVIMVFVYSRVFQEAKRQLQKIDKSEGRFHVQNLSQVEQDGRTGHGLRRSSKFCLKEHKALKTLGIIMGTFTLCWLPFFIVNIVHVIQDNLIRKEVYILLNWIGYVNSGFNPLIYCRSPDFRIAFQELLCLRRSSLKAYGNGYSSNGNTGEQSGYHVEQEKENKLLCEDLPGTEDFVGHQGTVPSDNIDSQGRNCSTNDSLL
5-hydroxytryptamine receptor 2A (Homo sapiens), sequence (P28223 whole entry, looked up): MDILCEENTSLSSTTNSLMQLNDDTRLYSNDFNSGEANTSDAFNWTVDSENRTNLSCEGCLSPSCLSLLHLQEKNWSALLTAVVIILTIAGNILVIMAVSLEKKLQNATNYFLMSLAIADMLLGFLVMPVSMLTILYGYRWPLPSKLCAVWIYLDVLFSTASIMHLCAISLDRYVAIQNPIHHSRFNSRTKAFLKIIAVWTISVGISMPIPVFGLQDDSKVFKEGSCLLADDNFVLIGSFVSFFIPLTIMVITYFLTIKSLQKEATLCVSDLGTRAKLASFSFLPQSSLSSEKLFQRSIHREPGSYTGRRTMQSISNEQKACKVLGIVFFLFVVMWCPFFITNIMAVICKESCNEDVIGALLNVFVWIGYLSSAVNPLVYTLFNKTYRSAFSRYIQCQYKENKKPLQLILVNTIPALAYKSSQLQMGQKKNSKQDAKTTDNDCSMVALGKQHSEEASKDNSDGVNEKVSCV
Muscarinic acetylcholine receptor M1 (Homo sapiens), sequence (P11229 whole entry, looked up): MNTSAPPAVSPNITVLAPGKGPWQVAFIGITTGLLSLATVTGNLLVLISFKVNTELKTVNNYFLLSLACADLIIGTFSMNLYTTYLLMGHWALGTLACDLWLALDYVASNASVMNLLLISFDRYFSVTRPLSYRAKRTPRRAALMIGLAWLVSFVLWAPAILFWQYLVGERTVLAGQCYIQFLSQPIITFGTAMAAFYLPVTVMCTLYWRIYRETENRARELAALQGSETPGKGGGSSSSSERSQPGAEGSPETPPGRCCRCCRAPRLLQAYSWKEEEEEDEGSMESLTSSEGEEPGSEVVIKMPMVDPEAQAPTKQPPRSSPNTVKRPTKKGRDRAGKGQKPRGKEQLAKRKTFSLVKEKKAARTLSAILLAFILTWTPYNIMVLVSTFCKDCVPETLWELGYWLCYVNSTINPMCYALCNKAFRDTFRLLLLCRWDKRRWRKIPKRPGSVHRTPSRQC
D(2) dopamine receptor (Homo sapiens), sequence (P14416 whole entry, looked up): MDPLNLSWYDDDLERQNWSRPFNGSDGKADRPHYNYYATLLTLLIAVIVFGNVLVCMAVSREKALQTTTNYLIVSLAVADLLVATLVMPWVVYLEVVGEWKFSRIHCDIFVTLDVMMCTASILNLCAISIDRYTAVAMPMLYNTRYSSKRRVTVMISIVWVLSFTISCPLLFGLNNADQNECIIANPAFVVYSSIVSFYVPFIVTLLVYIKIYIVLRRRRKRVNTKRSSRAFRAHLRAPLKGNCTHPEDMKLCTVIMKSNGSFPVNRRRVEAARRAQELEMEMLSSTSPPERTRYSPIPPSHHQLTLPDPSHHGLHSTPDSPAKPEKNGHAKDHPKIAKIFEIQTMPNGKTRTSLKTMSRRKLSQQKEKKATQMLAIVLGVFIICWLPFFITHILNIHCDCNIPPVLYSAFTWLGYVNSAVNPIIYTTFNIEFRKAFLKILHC
Gonadotropin-releasing hormone receptor (Homo sapiens), sequence (P30968 whole entry, looked up): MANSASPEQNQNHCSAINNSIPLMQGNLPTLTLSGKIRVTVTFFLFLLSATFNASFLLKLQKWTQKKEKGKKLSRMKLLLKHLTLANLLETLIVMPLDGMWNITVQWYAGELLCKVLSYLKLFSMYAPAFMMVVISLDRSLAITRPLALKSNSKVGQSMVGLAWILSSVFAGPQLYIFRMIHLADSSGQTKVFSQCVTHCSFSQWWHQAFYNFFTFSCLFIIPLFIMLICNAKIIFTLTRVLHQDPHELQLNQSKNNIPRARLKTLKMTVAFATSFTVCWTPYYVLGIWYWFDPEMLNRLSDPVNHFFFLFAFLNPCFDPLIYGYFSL

Consider `CC(C)OC(=O)CCC(=O)OC(C)C`, for which the Potency entry in assay [1], in assay [2], in assay [3], in assay [4], in assay [5] and in assay [6] was “inactive” each time. In addition, the Potency result in assay [7], in [8], in [9], in assay [10], in assay [11] and in assay [12] was “inactive” each time. The Potency result in assay [13], in assay [14], in assay [15], in assay [16] and in assay [17] was “inactive” throughout.
`C=CCCCCCCCCOC(C)=O`: the Potency entry in assay [1], in assay [2], in [3], in assay [4], in assay [18] and in assay [6] was “inactive” in each case. Besides, the Potency result in [7], in assay [9], in assay [10], in assay [11], in assay [12] and in assay [13] was “inactive” throughout. Moreover, the Potency entry in [14], in [15] and in [16] was “inactive” each time.
As for `C=COCCOCCOC=C`, the Potency result in assay [1], in [2], in assay [3], in [4], in assay [5] and in assay [18] was “inactive” in each case. The Potency result in assay [7], in [8], in [9], in assay [10], in assay [11] and in assay [12] was “inactive” in each case. For the same compound, the Potency entry in assay [13], in assay [14], in assay [15], in [19], in [16] and in assay [17] was “inactive” throughout.
On to `NS(=O)(=O)c1ccc(C(=O)O)cc1`, for which the Potency result in assay [1], in assay [2], in [3], in assay [4], in [5] and in assay [18] was “inactive” in each case. Besides, the Potency result in assay [6], in assay [8], in assay [9], in [11], in assay [13] and in assay [14] was “inactive” in each case. In addition, the Potency entry in assay [15], in assay [19], in assay [16] and in [17] was “inactive” each time.
With `O=C(O)CCCCCCCCCC(=O)O`, the Potency entry in assay [1], in assay [2], in assay [3], in assay [4], in [18] and in assay [6] was “inactive” in each case. Also, the Potency result in [7], in assay [9], in assay [10], in assay [11], in [12] and in assay [14] was “inactive” throughout. For the same compound, the Potency entry in assay [15], in assay [16] and in assay [17] was “inactive” in each case.
For the compound `C[C@@H](O)C(=O)O`, the Potency entry in [1], in assay [2], in assay [3], in [4], in assay [5] and in assay [18] was “inactive” throughout. The Potency result in assay [6], in assay [7], in assay [8], in assay [13], in [14] and in assay [16] was “inactive” each time. Besides, the Potency result in assay [17] is “inactive”.
`Fc1ccc(C(c2ccc(F)cc2)N2CCNCC2)cc1`: the Potency result in assay [1], in assay [2], in [3], in assay [4], in [5] and in assay [18] was “inactive” in each case. Also, the Potency result in [6], in assay [10], in assay [12], in [14], in assay [15] and in assay [16] was “inactive” each time. Also, the Potency result in [17] is “inactive”. The Potency in assay [11] is 2.9 µM (active).
Take `C[C@@H]1C[C@H]2[C@@H]3CCC4=CC(=O)C=C[C@]4(C)[C@@]3(Cl)[C@@H](O)C[C@]2(C)[C@@]1(OC(=O)c1ccco1)C(=O)CCl`: the Potency result in [1], in [2], in [3], in assay [4], in assay [5] and in assay [18] was “inactive” in each case. Also, the Potency entry in assay [6], in [7], in [8], in [9], in assay [10] and in assay [11] was “inactive” each time. The Potency entry in assay [12], in [14], in assay [16] and in assay [17] was “inactive” in each case.
